Reference: the supplement of paper PMC10849652
Of roughly 7,900 targets only a part is listed; those with a hit were picked by preference. About 0.6% of all pairs of compound and target were hits.

Tests used:
Assay in all cases: log2 fold change, soluble protein after heating vs DMSO (PISA); higher = thermal stabilisation; K562 cells, 10 uM, 30 min; active = over 0.2 and 3.5 SD of the protein, either way, in both replicates (recomputed)
[1] = compound: NC(=O)Nc1cc(-c2cccc(F)c2)sc1C(=O)N[C@H]1CCCNC1
Procedure, shortened: (§1)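 Soluble protein was quantified by TMTpro 16plex LC-MS/MS after channel sums were equalised. It was obtained as the supernatant after 21,000xg for 90 min from pooled aliquots of K562 cells (2×10^6 cells/mL, 10 μM compound, 30 min) heated for 3 min across 48°C-58°C and extracted in PBS with 0.5% NP-40 at 4°C. Thermal stability values are relative to control samples and come from duplicates. They are given as log2 fold changes.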

[2] = compound: NC(=O)c1cnc(N[C@@H]2CCCC[C@@H]2N)nc1Nc1cccc(-n2nccn2)c1
Procedure, shortened: as §1

[3] = compound: NC1(c2ccc(-c3nc4ccn5c(=O)[nH]nc5c4cc3-c3ccccc3)cc2)CCC1
Procedure, shortened: as §1

[4] = compound: NCC(=O)Nc1ccc(-n2nc(C(F)(F)F)cc2-c2ccc3c(ccc4ccccc43)c2)cc1
Procedure, shortened: as §1

[5] = compound: Nc1ccccc1NC(=O)c1ccc(CNC(=O)OCc2cccnc2)cc1 [entinostat]
Procedure, shortened: as §1

[6] = compound: O=C(CCCCCCC(=O)Nc1ccccc1)NO [vorinostat]
Procedure, shortened: as §1

[7] = compound: O=C(CCCCCCNC(=O)c1cnc(N(c2ccccc2)c2ccccc2Cl)nc1)NO [citarinostat]
Procedure, shortened: as §1

[8] = compound: O=C(O)c1ccc2c(c1)nc(Nc1cccc(Cl)c1)c1ccncc12 [silmitasertib]
Procedure, shortened: as §1

[9] = compound: O=C1NC(=O)C(c2cnc3ccccn23)=C1c1cn2c3c(cc(F)cc13)CN(C(=O)N1CCCCC1)CC2
Procedure, shortened: as §1

[10] = compound: c1cc(OCCN2CCCCC2)cc(-c2n[nH]c3ccc(-c4nnc[nH]4)cc23)c1
Procedure, shortened: as §1

[11] = compound: c1cn2cc(-c3ccc4cn[nH]c4c3)nc(Nc3ccc(N4CCOCC4)cc3)c2n1 [entospletinib]
Procedure, shortened: as §1

Measured: log2 fold change

HTATIP2 isoform 3 (UniProt Q9BUP3)
inactive: [1] -0.047 | [2] 0.036 | [3] -0.07 | [4] -0.037 | [5] -0.006 | [6] 0.038 | [7] 0.05 | [8] 0.01 | [9] -0.066 | [10] -0.045 | [11] 0.003

H1FX (UniProt Q92522)
inactive: [1] 0.248 | [2] 0.165 | [3] 0.153 | [4] 0.118 | [5] -0.072 | [6] 0 | [7] -0.122 | [8] 0.078 | [9] 0.227 | [10] -0.12 | [11] 0.02

GNS (UniProt P15586)
inactive: [1] 0.002 | [2] 0 | [3] -0.109 | [4] 0.01 | [5] -0.006 | [6] -0.036 | [7] 0.019 | [8] -0.026 | [9] -0.049 | [10] 0.003 | [11] 0.002

HIP1 (UniProt O00291)
inactive: [1] -0.038 | [2] 0.035 | [3] 0.032 | [4] 0.038 | [5] -0.061 | [6] -0.013 | [7] 0.072 | [8] -0.123 | [9] -0.146 | [10] 0.06 | [11] -0.04

GLS (UniProt O94925)
Sequence of UniProt O94925 (O94925 whole entry, looked up): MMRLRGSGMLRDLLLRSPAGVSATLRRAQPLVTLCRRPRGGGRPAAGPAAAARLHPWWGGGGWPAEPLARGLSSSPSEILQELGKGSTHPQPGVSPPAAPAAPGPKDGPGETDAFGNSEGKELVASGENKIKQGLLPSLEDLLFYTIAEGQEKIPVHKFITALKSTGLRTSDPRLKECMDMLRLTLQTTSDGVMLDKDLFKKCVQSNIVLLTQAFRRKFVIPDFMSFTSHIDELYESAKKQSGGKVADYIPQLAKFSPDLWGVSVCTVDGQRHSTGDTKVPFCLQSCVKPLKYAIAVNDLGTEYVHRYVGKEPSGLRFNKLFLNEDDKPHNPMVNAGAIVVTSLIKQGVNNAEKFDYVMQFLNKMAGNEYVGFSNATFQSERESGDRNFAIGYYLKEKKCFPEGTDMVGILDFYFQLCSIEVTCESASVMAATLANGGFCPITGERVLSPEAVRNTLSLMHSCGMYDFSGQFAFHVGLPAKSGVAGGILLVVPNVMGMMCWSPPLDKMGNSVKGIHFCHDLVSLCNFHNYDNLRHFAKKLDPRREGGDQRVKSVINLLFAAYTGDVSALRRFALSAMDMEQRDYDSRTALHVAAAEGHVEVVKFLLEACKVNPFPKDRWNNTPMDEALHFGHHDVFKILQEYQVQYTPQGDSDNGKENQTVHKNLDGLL
inactive: [1] -0.019 | [2] 0.152 | [3] -0.157 | [4] -0.093 | [5] 0.039 | [6] 0.022 | [7] 0.068 | [8] 0.008 | [9] -0.193 | [10] -0.032 | [11] 0.022

HSPA8 (UniProt E9PK54)
inactive: [1] 0.015 | [2] 0.023 | [3] -0.071 | [4] -0.136 | [5] 0.061 | [6] -0.064 | [7] 0.068 | [8] 0.028 | [9] 0.093 | [10] -0.027 | [11] -0.212

HADHB (UniProt P55084)
Sequence of UniProt P55084 (P55084 whole entry, looked up): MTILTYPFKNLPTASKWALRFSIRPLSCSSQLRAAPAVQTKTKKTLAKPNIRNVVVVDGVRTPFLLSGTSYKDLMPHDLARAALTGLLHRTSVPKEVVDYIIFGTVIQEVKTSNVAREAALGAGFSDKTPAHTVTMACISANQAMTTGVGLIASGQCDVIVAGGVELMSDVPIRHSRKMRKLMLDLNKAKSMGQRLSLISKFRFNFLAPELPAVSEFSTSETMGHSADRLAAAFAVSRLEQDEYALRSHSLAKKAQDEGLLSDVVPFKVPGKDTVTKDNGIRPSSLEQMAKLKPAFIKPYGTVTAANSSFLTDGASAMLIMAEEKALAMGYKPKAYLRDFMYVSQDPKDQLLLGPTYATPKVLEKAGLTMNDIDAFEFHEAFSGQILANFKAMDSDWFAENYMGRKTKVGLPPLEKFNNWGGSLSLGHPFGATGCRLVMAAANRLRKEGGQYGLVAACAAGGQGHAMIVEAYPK
active: [9] 0.716
inactive: [1] -0.079 | [2] 0.021 | [3] 0.104 | [4] 0.078 | [5] 0.014 | [6] 0 | [7] 0.037 | [8] -0.115 | [10] -0.056 | [11] 0.006

HIST2H3A (UniProt Q71DI3)
inactive: [1] 0.032 | [2] 0.286 | [3] 0.46 | [4] -0.077 | [5] 0.196 | [6] 0.442 | [7] 0.006 | [8] -0.084 | [9] 0.07 | [10] -0.02 | [11] -0.078

GNPAT (UniProt O15228)
Sequence of UniProt O15228 (O15228 whole entry, looked up): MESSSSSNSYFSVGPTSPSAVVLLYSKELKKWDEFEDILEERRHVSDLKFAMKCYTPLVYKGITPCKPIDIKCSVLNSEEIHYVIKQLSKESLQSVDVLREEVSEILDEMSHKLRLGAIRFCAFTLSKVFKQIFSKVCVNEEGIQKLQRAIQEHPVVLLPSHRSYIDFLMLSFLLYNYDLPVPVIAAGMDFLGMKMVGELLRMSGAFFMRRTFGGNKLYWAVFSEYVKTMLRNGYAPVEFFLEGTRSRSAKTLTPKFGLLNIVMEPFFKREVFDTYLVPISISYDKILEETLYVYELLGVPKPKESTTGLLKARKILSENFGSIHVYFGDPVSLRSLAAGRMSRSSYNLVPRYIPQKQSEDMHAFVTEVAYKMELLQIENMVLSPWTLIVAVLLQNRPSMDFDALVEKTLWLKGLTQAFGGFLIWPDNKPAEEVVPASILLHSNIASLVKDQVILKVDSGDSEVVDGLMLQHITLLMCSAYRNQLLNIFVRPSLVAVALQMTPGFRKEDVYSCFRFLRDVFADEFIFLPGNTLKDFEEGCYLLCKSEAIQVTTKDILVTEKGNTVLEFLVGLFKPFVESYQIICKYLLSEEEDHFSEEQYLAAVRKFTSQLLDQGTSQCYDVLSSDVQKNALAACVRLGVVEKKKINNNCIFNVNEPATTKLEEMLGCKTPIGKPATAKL
inactive: [1] 0.02 | [2] -0.008 | [3] -0.066 | [4] 0 | [5] 0.021 | [6] -0.008 | [7] 0.041 | [8] -0.041 | [9] -0.061 | [10] -0.02 | [11] 0.003

HDAC6 (UniProt Q9UBN7)
inactive: [1] 0.002 | [2] -0.04 | [3] 0.054 | [4] 0.001 | [5] -0.053 | [8] 0.009 | [9] 0.004 | [10] 0.064 | [11] 0.034
active: [6] 0.86 | [7] 0.747

FEN1 (UniProt P39748)
inactive: [1] -0.022 | [2] -0.154 | [3] -0.28 | [4] -0.157 | [5] 0.034 | [6] 0.246 | [7] 0.111 | [8] -0.1 | [9] -0.129 | [10] 0.035 | [11] -0.051

HPCAL1 (UniProt P37235)
inactive: [1] 0.033 | [2] -0.014 | [3] -0.152 | [4] -0.032 | [5] 0.006 | [6] -0.018 | [7] 0.032 | [8] 0.028 | [9] -0.03 | [10] -0.032 | [11] 0.023

GATD1 (UniProt Q8NB37)
active: [9] -0.673
inactive: [1] 0.012 | [2] 0.028 | [3] -0.037 | [4] -0.013 | [5] -0.084 | [6] -0.018 | [7] -0.031 | [8] -0.025 | [10] -0.031 | [11] -0.021

GALC (UniProt P54803)
inactive: [1] 0.015 | [2] 0.016 | [3] -0.165 | [4] 0.001 | [5] -0.012 | [6] -0.138 | [7] 0.017 | [8] 0.042 | [9] 0 | [10] 0.096 | [11] 0.067

GNAS (UniProt Q5JWF2)
Sequence of UniProt Q5JWF2 (Q5JWF2 whole entry, looked up): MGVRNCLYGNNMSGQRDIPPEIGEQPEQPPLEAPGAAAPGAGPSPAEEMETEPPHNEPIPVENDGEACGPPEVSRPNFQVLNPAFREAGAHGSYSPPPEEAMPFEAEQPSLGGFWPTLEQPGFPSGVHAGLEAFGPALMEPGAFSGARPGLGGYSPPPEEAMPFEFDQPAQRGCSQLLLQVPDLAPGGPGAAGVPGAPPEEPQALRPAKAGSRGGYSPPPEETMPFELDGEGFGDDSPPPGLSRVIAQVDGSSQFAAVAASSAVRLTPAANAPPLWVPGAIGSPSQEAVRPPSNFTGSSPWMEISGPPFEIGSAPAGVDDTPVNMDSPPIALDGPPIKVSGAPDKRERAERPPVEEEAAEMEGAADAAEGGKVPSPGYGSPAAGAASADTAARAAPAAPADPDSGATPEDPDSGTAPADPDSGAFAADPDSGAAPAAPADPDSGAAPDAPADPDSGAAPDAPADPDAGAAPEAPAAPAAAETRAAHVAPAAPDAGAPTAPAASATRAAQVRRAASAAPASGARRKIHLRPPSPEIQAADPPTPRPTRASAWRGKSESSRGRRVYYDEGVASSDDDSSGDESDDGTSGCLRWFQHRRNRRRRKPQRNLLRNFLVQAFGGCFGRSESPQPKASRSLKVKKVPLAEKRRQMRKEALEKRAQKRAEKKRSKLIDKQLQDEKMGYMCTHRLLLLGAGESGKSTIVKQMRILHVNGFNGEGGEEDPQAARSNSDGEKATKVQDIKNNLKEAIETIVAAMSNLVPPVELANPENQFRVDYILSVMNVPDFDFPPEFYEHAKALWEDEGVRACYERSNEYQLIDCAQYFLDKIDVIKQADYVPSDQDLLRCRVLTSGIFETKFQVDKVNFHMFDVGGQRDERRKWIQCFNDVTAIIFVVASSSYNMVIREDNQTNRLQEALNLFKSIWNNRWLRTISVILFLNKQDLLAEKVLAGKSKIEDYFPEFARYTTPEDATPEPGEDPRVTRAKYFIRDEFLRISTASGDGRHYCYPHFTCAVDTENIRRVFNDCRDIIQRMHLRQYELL
inactive: [1] -0.133 | [2] -0.009 | [3] 0.002 | [4] -0.004 | [5] -0.058 | [6] -0.022 | [7] -0.043 | [8] -0.018 | [9] -0.007 | [10] -0.045 | [11] 0.052

HBQ1 (UniProt P09105)
Sequence of UniProt P09105 (P09105 whole entry, looked up): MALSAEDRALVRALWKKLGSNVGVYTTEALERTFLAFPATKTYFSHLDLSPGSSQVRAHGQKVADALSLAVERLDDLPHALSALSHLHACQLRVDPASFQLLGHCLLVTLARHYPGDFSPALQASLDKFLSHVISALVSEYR
inactive: [1] 0.058 | [2] -0.048 | [3] -0.043 | [4] 0.006 | [5] 0.014 | [6] -0.05 | [7] 0.032 | [8] -0.047 | [9] -0.119 | [10] 0.021 | [11] 0.001

GSTP1 (UniProt P09211)
Sequence of UniProt P09211 (P09211 whole entry, looked up): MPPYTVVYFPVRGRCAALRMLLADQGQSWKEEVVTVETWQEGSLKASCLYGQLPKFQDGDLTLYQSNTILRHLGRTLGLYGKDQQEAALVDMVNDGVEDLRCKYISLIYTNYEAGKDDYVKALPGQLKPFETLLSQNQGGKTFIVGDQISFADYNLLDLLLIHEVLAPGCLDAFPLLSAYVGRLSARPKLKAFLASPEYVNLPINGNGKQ
inactive: [1] -0.044 | [2] -0.01 | [3] -0.056 | [4] 0.001 | [5] -0.006 | [6] -0.012 | [7] 0.034 | [8] -0.038 | [9] -0.005 | [10] -0.013 | [11] -0.03

GALNT2 (UniProt Q10471)
inactive: [1] 0 | [2] -0.042 | [3] -0.125 | [4] 0.002 | [5] -0.018 | [6] 0.033 | [7] 0.064 | [8] -0.021 | [9] -0.034 | [10] 0.005 | [11] -0.041

HEATR5B (UniProt Q9P2D3)
inactive: [1] 0.01 | [2] 0.012 | [3] -0.152 | [4] -0.028 | [5] -0.03 | [6] -0.008 | [7] 0 | [8] -0.053 | [9] 0.083 | [10] 0.056 | [11] -0.025

HOOK3 (UniProt Q86VS8)
inactive: [1] 0.05 | [2] -0.077 | [3] -0.079 | [4] -0.081 | [5] 0.063 | [6] 0.056 | [7] -0.022 | [8] 0.101 | [9] -0.049 | [10] -0.05 | [11] 0.025

FKBP3 (UniProt Q00688)
Sequence of UniProt Q00688 (Q00688 whole entry, looked up): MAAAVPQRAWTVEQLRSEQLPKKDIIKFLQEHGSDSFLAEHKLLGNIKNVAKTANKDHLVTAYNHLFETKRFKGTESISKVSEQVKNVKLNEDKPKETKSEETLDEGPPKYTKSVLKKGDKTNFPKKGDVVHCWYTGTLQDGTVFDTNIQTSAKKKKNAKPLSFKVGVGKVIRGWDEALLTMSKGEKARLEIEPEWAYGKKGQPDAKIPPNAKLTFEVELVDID
inactive: [1] 0.042 | [2] 0.019 | [3] 0.02 | [4] 0.037 | [5] 0.016 | [6] 0.007 | [7] 0.009 | [8] -0.034 | [9] -0.02 | [10] 0.054 | [11] -0.028

GALNT1 (UniProt Q10472)
inactive: [1] -0.016 | [2] -0.012 | [3] -0.068 | [4] -0.016 | [5] -0.027 | [6] 0.067 | [7] 0.011 | [8] -0.007 | [9] -0.121 | [10] 0.046 | [11] 0.01

HIC2 (UniProt Q96JB3)
Sequence of UniProt Q96JB3 (Q96JB3 whole entry, looked up): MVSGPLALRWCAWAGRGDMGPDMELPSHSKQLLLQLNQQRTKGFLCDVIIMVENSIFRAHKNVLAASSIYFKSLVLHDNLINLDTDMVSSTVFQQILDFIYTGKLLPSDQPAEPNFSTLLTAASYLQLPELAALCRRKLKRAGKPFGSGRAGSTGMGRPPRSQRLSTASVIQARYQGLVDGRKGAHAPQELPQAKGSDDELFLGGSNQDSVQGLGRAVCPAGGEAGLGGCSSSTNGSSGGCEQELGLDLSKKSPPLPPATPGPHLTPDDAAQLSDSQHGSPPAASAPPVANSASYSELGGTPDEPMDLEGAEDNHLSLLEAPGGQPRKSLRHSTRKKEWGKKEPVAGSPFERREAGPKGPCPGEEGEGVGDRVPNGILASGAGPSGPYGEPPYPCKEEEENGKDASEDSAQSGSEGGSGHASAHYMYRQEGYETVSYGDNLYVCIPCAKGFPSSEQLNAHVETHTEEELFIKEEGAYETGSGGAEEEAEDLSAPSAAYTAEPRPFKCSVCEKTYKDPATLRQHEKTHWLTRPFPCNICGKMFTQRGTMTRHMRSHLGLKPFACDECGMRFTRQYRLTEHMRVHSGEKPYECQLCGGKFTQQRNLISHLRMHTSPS
inactive: [1] -0.071 | [2] -0.06 | [3] 0.016 | [4] 0.101 | [5] -0.027 | [6] -0.027 | [7] -0.019 | [8] 0.098 | [9] 0.121 | [10] -0.233 | [11] 0.129

IFI30 (UniProt P13284)
inactive: [1] 0.035 | [2] 0.127 | [3] -0.048 | [4] 0.083 | [5] -0.052 | [6] 0.03 | [7] 0.059 | [8] -0.052 | [9] 0.128 | [10] -0.028 | [11] -0.032

GAGE12F (UniProt P0CL80)
inactive: [1] 0.029 | [2] -0.013 | [3] 0.083 | [4] -0.059 | [5] 0.031 | [6] 0.024 | [7] 0 | [8] 0.01 | [9] 0.021 | [10] -0.08 | [11] 0.031

FIS1 (UniProt Q9Y3D6)
Sequence of UniProt Q9Y3D6 (Q9Y3D6 whole entry, looked up): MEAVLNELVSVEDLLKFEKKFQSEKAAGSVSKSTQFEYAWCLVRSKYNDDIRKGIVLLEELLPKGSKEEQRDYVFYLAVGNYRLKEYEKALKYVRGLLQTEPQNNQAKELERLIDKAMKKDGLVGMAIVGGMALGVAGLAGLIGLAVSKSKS
inactive: [1] -0.013 | [2] 0.075 | [3] 0.002 | [4] 0.133 | [5] -0.004 | [6] -0.027 | [7] 0.051 | [8] -0.017 | [9] -0.03 | [10] -0.006 | [11] 0.038

GPD1 (UniProt P21695)
Sequence of UniProt P21695 (P21695 whole entry, looked up): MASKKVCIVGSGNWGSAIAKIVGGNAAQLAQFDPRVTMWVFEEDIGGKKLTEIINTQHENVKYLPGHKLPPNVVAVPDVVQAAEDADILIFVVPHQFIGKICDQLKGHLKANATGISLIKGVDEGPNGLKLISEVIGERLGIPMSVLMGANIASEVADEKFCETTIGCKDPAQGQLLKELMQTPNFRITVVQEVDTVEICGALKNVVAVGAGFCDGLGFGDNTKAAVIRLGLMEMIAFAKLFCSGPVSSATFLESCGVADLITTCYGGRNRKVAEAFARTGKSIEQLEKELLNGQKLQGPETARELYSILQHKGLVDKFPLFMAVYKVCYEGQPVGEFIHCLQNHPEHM
inactive: [1] 0.067 | [2] 0 | [3] 0.059 | [4] -0.067 | [5] -0.068 | [6] -0.035 | [8] -0.16 | [9] -0.157

GLUL (UniProt P15104)
Sequence of UniProt P15104 (P15104 whole entry, looked up): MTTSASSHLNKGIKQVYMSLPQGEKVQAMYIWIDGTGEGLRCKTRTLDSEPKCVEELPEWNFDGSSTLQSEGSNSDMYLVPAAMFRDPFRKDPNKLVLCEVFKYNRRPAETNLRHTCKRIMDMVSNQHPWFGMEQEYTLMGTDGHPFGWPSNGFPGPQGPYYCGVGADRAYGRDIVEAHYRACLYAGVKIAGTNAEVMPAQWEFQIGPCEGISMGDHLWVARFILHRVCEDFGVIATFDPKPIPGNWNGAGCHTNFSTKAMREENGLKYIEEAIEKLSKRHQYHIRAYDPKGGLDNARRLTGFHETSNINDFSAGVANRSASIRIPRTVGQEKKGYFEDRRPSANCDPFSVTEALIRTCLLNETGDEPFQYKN
inactive: [1] 0.059 | [2] -0.104 | [3] 0.061 | [4] 0.018 | [5] -0.009 | [6] 0.04 | [7] -0.024 | [8] 0.032 | [9] -0.012 | [10] -0.087 | [11] -0.019
